Assay outcomes: PubChem, National Center for Advancing Translational Sciences (NCATS)
BAZ2B block: inhibitors of human BAZ2B bromodomain. Potency, µM (series often up to 114 µM), usual class: inhibitors. AID 504333. Q9UIF8. AlphaScreen BAZ2B-H3K14Ac peptide displacement. 4.4% of 360,000 active; further: nearly all actives have a fitted effect of over 60% in size
Target sequence (Q9UIF8 whole entry, looked up): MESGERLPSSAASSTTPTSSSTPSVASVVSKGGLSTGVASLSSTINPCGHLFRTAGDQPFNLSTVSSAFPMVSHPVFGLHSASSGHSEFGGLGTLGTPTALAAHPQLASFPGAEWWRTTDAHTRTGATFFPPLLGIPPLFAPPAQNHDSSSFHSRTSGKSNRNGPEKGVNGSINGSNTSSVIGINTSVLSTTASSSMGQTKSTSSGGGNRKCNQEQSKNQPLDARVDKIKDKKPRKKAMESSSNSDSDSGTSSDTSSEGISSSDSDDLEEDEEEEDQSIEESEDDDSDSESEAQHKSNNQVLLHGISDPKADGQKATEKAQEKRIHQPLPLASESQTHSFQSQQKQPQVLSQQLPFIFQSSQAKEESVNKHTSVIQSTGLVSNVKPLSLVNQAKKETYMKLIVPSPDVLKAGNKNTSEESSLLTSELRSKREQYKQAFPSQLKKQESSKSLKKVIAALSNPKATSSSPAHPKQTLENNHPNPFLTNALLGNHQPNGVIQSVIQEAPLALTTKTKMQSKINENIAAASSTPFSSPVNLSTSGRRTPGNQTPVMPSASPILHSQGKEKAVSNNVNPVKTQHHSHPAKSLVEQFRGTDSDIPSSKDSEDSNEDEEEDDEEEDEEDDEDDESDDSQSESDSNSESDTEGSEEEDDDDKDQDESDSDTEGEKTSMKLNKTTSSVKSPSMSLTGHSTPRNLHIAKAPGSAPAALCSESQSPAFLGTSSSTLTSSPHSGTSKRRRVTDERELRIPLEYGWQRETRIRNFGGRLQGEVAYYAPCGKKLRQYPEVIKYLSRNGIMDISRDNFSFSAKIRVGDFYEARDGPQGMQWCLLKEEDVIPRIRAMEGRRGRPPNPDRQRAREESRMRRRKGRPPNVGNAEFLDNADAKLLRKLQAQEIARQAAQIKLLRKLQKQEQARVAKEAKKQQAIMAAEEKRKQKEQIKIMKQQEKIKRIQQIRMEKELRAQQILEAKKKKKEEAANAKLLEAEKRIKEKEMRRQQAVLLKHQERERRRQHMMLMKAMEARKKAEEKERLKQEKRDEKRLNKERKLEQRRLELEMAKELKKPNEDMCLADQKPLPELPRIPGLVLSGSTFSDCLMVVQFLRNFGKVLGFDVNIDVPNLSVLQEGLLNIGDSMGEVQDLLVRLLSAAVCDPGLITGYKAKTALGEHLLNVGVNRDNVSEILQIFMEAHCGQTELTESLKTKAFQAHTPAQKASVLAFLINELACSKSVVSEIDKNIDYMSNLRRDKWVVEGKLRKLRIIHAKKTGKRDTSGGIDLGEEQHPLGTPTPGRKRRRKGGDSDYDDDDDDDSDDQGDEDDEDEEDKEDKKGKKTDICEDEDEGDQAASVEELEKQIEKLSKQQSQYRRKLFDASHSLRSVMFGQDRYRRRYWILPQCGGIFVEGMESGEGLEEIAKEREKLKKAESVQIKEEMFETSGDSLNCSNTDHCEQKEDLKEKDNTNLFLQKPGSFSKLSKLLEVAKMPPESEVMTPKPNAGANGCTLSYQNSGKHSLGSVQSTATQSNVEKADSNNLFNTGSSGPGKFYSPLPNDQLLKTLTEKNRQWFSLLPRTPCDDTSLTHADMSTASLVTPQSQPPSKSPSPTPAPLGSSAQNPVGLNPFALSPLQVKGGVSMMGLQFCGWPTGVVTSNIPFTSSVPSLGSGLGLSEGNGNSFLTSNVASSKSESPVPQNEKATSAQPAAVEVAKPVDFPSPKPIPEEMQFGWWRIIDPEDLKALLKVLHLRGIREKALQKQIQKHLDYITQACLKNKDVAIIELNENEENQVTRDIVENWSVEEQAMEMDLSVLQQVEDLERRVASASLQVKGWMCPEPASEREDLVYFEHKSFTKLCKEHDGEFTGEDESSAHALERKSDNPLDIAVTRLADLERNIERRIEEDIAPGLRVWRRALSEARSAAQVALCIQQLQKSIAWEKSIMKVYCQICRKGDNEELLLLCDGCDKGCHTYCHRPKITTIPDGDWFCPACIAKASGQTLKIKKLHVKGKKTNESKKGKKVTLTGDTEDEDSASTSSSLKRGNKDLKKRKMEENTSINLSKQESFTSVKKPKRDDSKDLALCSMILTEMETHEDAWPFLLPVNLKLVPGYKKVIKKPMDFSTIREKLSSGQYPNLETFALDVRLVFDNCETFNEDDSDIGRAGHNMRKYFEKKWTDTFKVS
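In this displacement format the biotinylated H3(5-23) peptide acetylated at Lys14 serves as ligand at 50 nM, with BAZ2B at 50 nM in PBS pH 7.4 containing 0.01% Tween-20. Donor and acceptor beads are 10 ug/mL final.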
Sfp PPTase inh: inhibitors of Bacillus subtilis Sfp phosphopantetheinyl transferase. Q9F4F7. Biochemical Sfp PPTase activity, qHTS. Potency, µM, actives largely listed as inhibitors. 3.5% of 310,000 active. AID 1490;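 further: the enzyme is Sfp with the accession as filed and its product quenches rhodamine fluorescence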
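Buffer: 50 mM Hepes-Na pH 7.6, 10 mM MgCl2, 0.01% Nonidet P-40, 0.01% BSA. Enzyme 15 nM, pre-exposed to compound 15 min; substrates then added and fluorescence change tracked over 30 min.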
G9a block: blocks human histone lysine methyltransferase G9a | Q96KQ7 | G9a H3K9 monomethylation, AlphaScreen, 2 h | Potency, µM (highest dose often 102 µM), usual class: inhibitors | 8.8% of 350,000 active; further: nearly all actives have a fitted effect of over 75% in size
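G9a (20 nM) preincubated 15 min RT with compounds, then 500 nM biotinylated H3K9 peptide and 20 uM SAM added; 2 h RT reaction. Monomethyl-H3K9 product detected by AlphaScreen with anti-H3K9me1 antibody, streptavidin donor and anti-rabbit IgG acceptor beads.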
JMJD2A Tudor inh: JMJD2A Tudor domain (human) inhibition; O75164; AlphaScreen JMJD2A-Tudor / H3K4me3 peptide binding; Potency, µM (highest dose often 114 µM), actives largely listed as inhibitors; 4.4% of 390,000 active; AID 504339; further: nearly all actives have a fitted effect of over 50% in size
HP1b binding inh: blocks HP1-beta chromodomain binding to methylated histone tails; P83916; AlphaScreen HP1-beta / biotin-H3K9me3 peptide binding; Potency, µM (series often up to 114 µM), actives largely listed as inhibitors; 0.56% of 390,000 active; AID 540317; further: nearly all actives have a fitted effect of over 70% in size
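Compound inhibition of the preformed complex between 50 nM HP1-beta and 50 nM biotinylated H3K9me3 peptide was read by AlphaScreen. Buffer was PBS pH 7.4 with 0.01% Tween-20. Incubations ran 30 min at room temperature, with 10 ug/mL donor/acceptor beads.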
L3MBTL1 block: inhibitors of human L3MBTL1. Potency, µM (top dose mostly 57.1 µM), hits mostly inhibitors. AID 485360. Q9Y468. 0.66% of 230,000 active. AlphaScreen L3MBTL1–H3K9me1 peptide binding; further: nearly all actives have a fitted effect of over 60% in size
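First, the protein-peptide complex forms for 30 min at room temperature (L3MBTL1 50 nM, biotinylated H3K9me1 peptide 75 nM). Next, compounds are pin-transferred and incubated 30 min. Finally, AlphaScreen beads are added and read after 30 min.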
Of the large screens only hits and unclear results are named; the others gave an inactive call. Most compounds without a hit are left out; they make up all but 12% or so of the library. The call rests on the fitted dose curve; in most records, active means well fitted curve in the direction sought with a large enough effect; inconclusive means small, poorly fitted or top-dose-only effect, or another doubt; inactive means no such curve, though single readings can be large; an effect the other way counts as inactive or inconclusive.

CC[C@H](C)[C@H](NC(=O)[C@H](C)NC(=O)[C@H](CC(N)=O)NC(=O)[C@H](CCCCN)NC(=O)[C@H](Cc1ccccc1)NC(=O)[C@H](CC(C)C)NC(=O)[C@@H](NC(=O)[C@@H](NC(=O)[C@H](CC(C)C)NC(=O)[C@@H]1CCCN1C(=O)[C@@H](NC(=O)[C@H](CCC(N)=O)NC(=O)[C@H](CO)NC(=O)[C@H](CCCCN)NC(=O)[C@H](CCC(=O)O)NC(=O)[C@H](CO)NC(=O)[C@@H](NC(=O)[C@H](CCSC)NC(=O)[C@H](Cc1ccccc1)NC(=O)CNC(=O)CNC(=O)[C@@H](N)Cc1ccc(O)cc1)[C@@H](C)O)[C@@H](C)O)C(C)C)[C@@H](C)O)C(=O)N[C@H](C(=O)N[C@@H](CCCCN)C(=O)N[C@@H](CC(N)=O)C(=O)N[C@@H](C)C(=O)N[C@@H](Cc1ccc(O)cc1)C(=O)N[C@@H](CCCCN)C(=O)N[C@@H](CCCCN)C(=O)NCC(=O)N[C@@H](CCC(=O)O)C(=O)O)[C@@H](C)CC	none (no result: BAZ2B block, JMJD2A Tudor inh, HP1b binding inh, L3MBTL1 block)
Cn1nc(-c2ccccc2)cc1NC(=O)c1ccc(Cl)cc1	none (no result: Sfp PPTase inh)
CCOc1ccc(NC(=O)CSc2nnc(CNC(=O)C34CC5CC(CC(C5)C3)C4)n2CC)cc1	none (no result: Sfp PPTase inh, L3MBTL1 block)
CCC(C)NC(=O)CN1C(=O)c2cccc3cccc1c23 (stereo not drawn)	none
Cc1[nH]n(S(=O)(=O)Cc2ccccc2)c(=O)c1N=Nc1ccccc1Cl	G9a block 50.1µM, JMJD2A Tudor inh inconclusive (no result: BAZ2B block, L3MBTL1 block)
COc1ccccc1NC(=O)N1CCN(Cc2ccc3c(c2)OCO3)CC1	BAZ2B block 50.1µM, Sfp PPTase inh inconclusive, JMJD2A Tudor inh 3.98µM, HP1b binding inh inconclusive (no result: G9a block)
Cc1cccc(C)c1OCCn1c(C2CC(=O)N(Cc3ccc(F)cc3)C2)nc2ccccc21 (stereo not drawn)	BAZ2B block inconclusive, JMJD2A Tudor inh inconclusive (no result: Sfp PPTase inh, L3MBTL1 block)
Cc1ccc(C(C)C)c(OCc2ccc(C(=O)Nc3ccc(S(N)(=O)=O)cc3C)o2)c1	G9a block inconclusive, JMJD2A Tudor inh inconclusive (no result: Sfp PPTase inh, L3MBTL1 block)
O=C1OC(c2ccc(Cl)cc2)/C(=C(/O)c2ccccc2)C1=O (stereo not drawn)	BAZ2B block inconclusive, JMJD2A Tudor inh 31.6µM (no result: G9a block)
O=C(CSCc1ccccc1Cl)NNC(=S)Nc1ccccc1	G9a block 7.9µM, JMJD2A Tudor inh inconclusive
C/C=C/c1ccc(OCC(=O)Nc2cc(OC)c(OC)c(OC)c2)c(OC)c1	JMJD2A Tudor inh inconclusive (no result: BAZ2B block)
COc1ccc(CN(CC2CCC(C(=O)O)CC2)C(=S)Nc2cc(Cl)ccc2OC)cc1 (stereo not drawn)	Sfp PPTase inh 40µM, G9a block inconclusive (no result: L3MBTL1 block)
COc1cccc(C2=NN(S(C)(=O)=O)C(c3cn(-c4ccccc4)nc3-c3cccs3)C2)c1 (stereo not drawn)	none (no result: Sfp PPTase inh, L3MBTL1 block)
c1ccc(-c2nnc(SCc3nnc(-c4cccs4)o3)o2)cc1	BAZ2B block 50µM, G9a block inconclusive (no result: L3MBTL1 block)
O=c1c(-c2cc(F)cc(F)c2)nc2cnc(N3CCNCC3)nc2n1Cc1ccc(F)cc1	Sfp PPTase inh 18µM (no result: BAZ2B block, JMJD2A Tudor inh, HP1b binding inh, L3MBTL1 block)
Cn1cnnc1SCC(=O)c1ccc(O)c(O)c1	BAZ2B block inconclusive, Sfp PPTase inh inconclusive, G9a block 7.1µM
Cc1cc(NC(=O)CSc2ccc3nnc(-c4cccc(F)c4)n3n2)no1	G9a block 22µM
O=C(NCCc1ccc(Cl)cc1)c1cnc2sc(N3CCCCC3)nn2c1=O	none (no result: Sfp PPTase inh, L3MBTL1 block)
Cc1ncc(CO)c(/C=N/N=C/c2ccccc2O)c1O	BAZ2B block inconclusive, JMJD2A Tudor inh inconclusive
O=C(CSc1nnnn1-c1ccc(F)cc1)c1ccc(O)c(O)c1	BAZ2B block 45µM, G9a block inconclusive, JMJD2A Tudor inh inconclusive (no result: L3MBTL1 block)
CCOC(=O)C(Sc1cc(-c2ccccc2)nc2ncnn12)C(C)=O (stereo not drawn)	none
CCOc1cc(C=NNC(=O)c2cccc(S(=O)(=O)N3CCCC3)c2)ccc1O	none (no result: BAZ2B block, Sfp PPTase inh, G9a block)
CCOc1cc(N2CCOCC2)c(OCC)cc1NC(=O)CSc1nccc(C)n1	none
Cc1cccc(NC(=O)CSCC(=O)Nc2ccccc2N2CCCCC2)c1	none (no result: Sfp PPTase inh)
Cc1cc(SCC(=O)Nc2cccc(S(=O)(=O)N3CCOCC3)c2)nc2ccccc12	G9a block 40µM
CSCC[C@H](NC(=O)NCc1ccccc1F)C(=O)O	G9a block 45µM
O=C(O)c1cccc(N2C(=S)N=C(Nc3ccccc3)C23CCCCC3)c1	none
C/C(CCc1oc2ccccc2c1-c1ccc(C)o1)=N/O	BAZ2B block inconclusive, Sfp PPTase inh 28µM, G9a block inconclusive, JMJD2A Tudor inh 56µM
CCc1cccc(CC)c1NC(=O)CCS(=O)(=O)c1ccc(Br)s1	G9a block 22µM (no result: Sfp PPTase inh, L3MBTL1 block)
Cc1ccc2nc(SCC(=O)N(CC(C)C)c3c(N)n(CC(C)C)c(=O)[nH]c3=O)[nH]c2c1	G9a block inconclusive (no result: L3MBTL1 block)
